# UHRF1 MBD2 ctr: human UHRF1 methylated DNA binding inhibitors; 370,000 tested, 0.75% active; inhibition, % at 4.4 µM; Q96T88; UHRF1 binding to methylated oligo, TR-FRET; in the data active means inhibition above about 21%;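 further: UHRF1 SRA domain binding a hemimethylated CpG hairpin DNA probe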
# LEDGF integ inh: blocks HIV-1 LEDGF/p75-dependent DNA integration. 370,000 tested, 0.64% active. TR-FRET IN-LEDGF/p75 DNA integration, Eu/Cy5. AID 743269. inhibition, % at 3.7 µM;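 active means inhibition above the screen-wide mean plus 3 SD, cut at about 13% in these data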;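 further: signal is the Cy5 over europium emission ratio at 671 and 618 nm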
# MBD2 inh: MBD2-methylated oligo binding inhibition. Q9UBB5. inhibition, % at 4.4 µM. 370,000 tested, 0.31% active. TR-FRET, MBD2 binding to methylated oligonucleotide. AID 686964; in the data active means inhibition above about 13%
# PRMT1 inh: PRMT1 (human) inhibition, primary screen; Q99873; recombinant PRMT1, activity-based probe fluorescence polarization; inhibition, % at 2.79 µM; 370,000 tested, 1.3% active; AID 652257;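 active means inhibition above about 21% made by adding two undisclosed values, limit read from the data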
# Target sequence (Q99873 whole entry, looked up): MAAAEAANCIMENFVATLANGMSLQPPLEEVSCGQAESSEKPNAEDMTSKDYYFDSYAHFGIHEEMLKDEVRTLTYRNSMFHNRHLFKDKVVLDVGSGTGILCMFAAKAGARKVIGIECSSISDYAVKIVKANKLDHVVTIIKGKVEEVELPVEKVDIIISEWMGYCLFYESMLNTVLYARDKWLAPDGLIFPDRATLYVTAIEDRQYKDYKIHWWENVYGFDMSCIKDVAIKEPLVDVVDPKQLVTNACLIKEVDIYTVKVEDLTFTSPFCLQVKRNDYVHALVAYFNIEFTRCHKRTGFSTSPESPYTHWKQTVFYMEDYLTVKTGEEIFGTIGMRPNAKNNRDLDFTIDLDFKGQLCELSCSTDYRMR
# rCAG RNA binder: binds r(CAG) RNA repeats. r(CAG) RNA repeat, TO-PRO-1 dye displacement fluorescence. inhibition, % at 3 µM. 370,000 tested, 1.3% active;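 active means inhibition above the plate cutoff, the mean of all test compounds on that plate plus 3 SD, cut at about 35% in these data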;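 further: higher means more dye released from RNA so lower well fluorescence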
# ABHD5-PLIN5 inh: ABHD5-PLIN5 protein interaction inhibition; Split G. princeps luciferase complementation, luminescence, 4 h; inhibition, % at 4 µM; 360,000 tested, 0.78% active; AID 602281;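 active means inhibition above the mean inhibition across every tested compound plus 3 SD, cut at about 22% in these data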
# IN multimer up: HIV-1 integrase multimerization activation, counter-screen | 2,000 tested, 17% active | activation, % at 7.7 µM | TR-FRET HIV-1 integrase multimerization, biochemical | shares compounds with LEDGF integ inh; in the data active means activation above about 8.9%
# TRFRET interf: counter-screen for LEDGF/p75 integration inhibitors: TR-FRET optical interference; inhibition, % at 7.7 µM; TR-FRET optical interference counterscreen, HIV-1 IN multimerization; AID 1053135; 2,000 tested, under 10 active; shares compounds with LEDGF integ inh;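 active means inhibition above the mean over all tested compounds plus 3 SD, which no compound reached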
# IN-LEDGF confirm: LEDGF/p75-dependent HIV-1 integration inhibition, confirmation | inhibition, % at 3.7 µM | 2,000 tested, 36% active | TR-FRET LEDGF/p75-dependent HIV-1 integration, biochemical | AID 1053136 | shares compounds with LEDGF integ inh; in the data active means inhibition above about 14%
# Numbers stand for hits; n = inactive; x = not tested or not shown. This is a sample that favours compounds with a hit; in the whole collection about 4.1% have one here.
SMILES,UHRF1 MBD2 ctr,LEDGF integ inh,MBD2 inh,PRMT1 inh,rCAG RNA binder,ABHD5-PLIN5 inh,IN multimer up,TRFRET interf,IN-LEDGF confirm
Cc1ccc(/C=C2\C(=O)NC(=O)N(Cc3ccccc3Cl)C2=O)o1,n,n,n,n,n,n,x,x,x
CCN(CC)c1ccc(N=Cc2c(O)n(Cc3ccco3)c(=O)[nH]c2=O)cc1,n,57,n,n,n,n,n,n,n
CCOP(=O)(/C=C(\Cl)c1ccccc1)C(O)c1ccc(F)cc1 (stereo not given),n,n,n,n,n,n,x,x,x
CC(C)OP(=O)(OC(C)C)C(NCc1ccccc1)c1ccccc1 (stereo not given),n,n,n,n,n,n,x,x,x
O=C1NC(=O)C(=Cc2ccc(OCCOc3ccc([N+](=O)[O-])cc3)cc2)C(=O)N1,n,n,n,n,n,n,x,x,x
Cc1cc([N+](=O)[O-])c(Cl)cc1NC(=O)C(C)C,n,n,n,n,n,n,x,x,x
CCN(CC)S(=O)(=O)c1ccc(N=Cc2c(O)n(-c3ccccc3)c(=O)[nH]c2=O)cc1,n,n,n,n,n,n,x,x,x
Cc1ccccc1-n1c(C)cc(/C=C2/C(=O)NC(=O)N(Cc3ccco3)C2=O)c1C,n,49,n,n,n,n,n,n,n
CCN(CC)c1ccc(N=Cc2c(O)n(-c3cc(OC)ccc3OC)c(=O)[nH]c2=O)cc1,n,16,n,n,n,n,n,n,n
COc1ccc(CCNCc2ccncc2)cc1,n,14,n,n,n,n,n,n,n
COc1ccc(-n2c(O)c(C(C)=NCCN3CCNCC3)c(=O)[nH]c2=O)cc1,n,17,n,n,n,n,n,n,n
O=[N+]([O-])c1nccn1CC(O)CN1CC1 (stereo not given),n,n,n,n,n,n,x,x,x
COC(=O)C1=C(c2ccc(F)cc2F)C[C@@H]2CC[C@H]1N2C(=O)NCc1ccc(C(F)(F)F)cc1,n,n,n,n,n,n,x,x,x
O=C1NC(=O)N(c2ccc3c(c2)OCO3)C(=O)/C1=C/c1ccc(N2CCCC2)o1,n,n,n,n,n,n,x,x,x
Cc1cc(/C=C2\C(=O)NC(=O)N(Cc3ccco3)C2=O)c(C)n1-c1ccc(C(=O)O)cc1,52,48,n,n,n,n,n,n,n
O=c1cc(C2CCNCC2)[nH][nH]1,n,19,n,n,n,n,n,n,n
CCOC(=O)C1CCN(/C=C2/C(=O)NC(=O)N(Cc3ccco3)C2=O)CC1,n,14,n,n,n,n,n,n,n
COc1ccc(-n2c(O)c(C(C)=NCC3CCCO3)c(=O)[nH]c2=O)cc1 (stereo not given),n,n,n,n,n,n,x,x,x

# High-throughput results (PubChem BioAssay)
